Activity calls are given as the source filed them.
Experiments:
Albumin (Bos taurus) = Albumin (Bos taurus) (UniProt P02769); assay: bovine serum albumin binders on microarray, profiling panel, artefact control for SMM control protein annotation, biochemical, small-molecule microarray, Alexa647 label, 635/667 nm fluorescence (AID 1118); conditions: BSA-A647 binding, fluorescence 635 nm, higher = more signal;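 note: score merges 667 nm emission intensity and signal-to-noise per printed compound spot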
[1] = small-molecule microarray binders of probe aXIP, primary screen, biochemical, NeuroSMM set, 635/667 nm fluorescence (AID 1119); conditions: higher = more signal, called active from +8 up or from −8 down;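 note: probe is the protein aXip251-270 applied at 1 µg/mL to compound-printed slides; binding of probe to printed compounds measured as 667 nm fluorescence plus signal to noise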
[2] = small-molecule binders of probe aNOTCH3, primary screen, biochemical, small-molecule microarray, 635/667 nm fluorescence (AID 1120); conditions: higher = more signal;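 note: probe is a biotin-tagged antibody raised against NOTCH3 rather than NOTCH3 protein; score merges spot fluorescence near 667 nm with spot signal to noise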
[3] = small-molecule binders of probe aNOTCH2, primary screen, biochemical, small-molecule microarray, 635/667 nm fluorescence (AID 1121); conditions: higher = more signal;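 note: score merges feature fluorescence read at 667 nm with its signal to noise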
[4] = molecular target: Carbonic anhydrase 2 (Homo sapiens) (UniProt P00918); assay: CAII small-molecule binders, profiling panel, biochemical, small-molecule microarray, Alexa647-labelled CAII (AID 1122); conditions: CAII-A647 binding fluorescence, higher = more signal
[5] = COS7 lysate on small-molecule microarray, probe aHis, 635 nm (AID 1123); conditions: COS7 cell lysate, fluorescence, higher = more signal;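 note: z-score combines 667nm fluorescence intensity with signal-to-noise per printed compound spot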
[6] = compound binding in COS7 lysate, probe aLAP1, primary screen, cell lysate, small-molecule microarray (AID 1124); conditions: probe aLAP1, fluorescence, higher = more signal;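 note: lysate comes from COS7 cells expressing LAP1 and is applied at 0.3 µg/mL; score merges spot fluorescence near 667 nm with signal-to-noise over triplicate slides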
Sam68 (KHDRBS1) = assay: Sam68 small-molecule binders, primary screen, biochemical, small-molecule microarray, 635 nm fluorescence (AID 1125); conditions: small-molecule microarray binding, higher = more signal;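 note: score merges 667 nm channel intensity with signal to noise over triplicate slides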
[7] = system: Chordin-like protein 2 (CHRDL2); assay: CHRDL2 small-molecule binders, primary screen, biochemical, small-molecule microarray, 635 nm fluorescence (AID 1126); conditions: small-molecule microarray binding, fluorescence 635 nm; higher = more signal;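 note: printed compound slides probed with Chrdl2 protein at 4 µg/mL for 1 h at 4 C; score merges 667 nm emission intensity with signal to noise over three replicate slides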
[8] = molecular target: Concanavalin-A (Canavalia ensiformis) (UniProt P02866); assay: ConA small-molecule binders, primary screen, artefact control for SMM control protein annotation, biochemical, small-molecule microarray, Alexa647 label, 635 nm (AID 1127); conditions: ConA-A647 binding fluorescence, higher = more signal;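 note: z combines 667 nm emission intensity with signal-to-noise across three replicate slides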
[9] = anti-His antibody binders, primary screen, artefact control for SMM control protein annotation, biochemical, small-molecule microarray, 635 nm fluorescence (AID 1128); conditions: anti-His Alexa647 antibody binding, higher = more signal;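 note: score merges feature fluorescence with signal-to-noise for each printed compound spot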
[10] = system: Human papillomavirus type 1a E7 protein (residues 1-88); assay: HPV1a E7 small-molecule binders, primary screen, biochemical, small-molecule microarray, residues 1-88, 635 nm (AID 1129); conditions: small-molecule microarray binding, fluorescence 635 nm; higher = more signal
[11] = molecular target: Focal adhesion kinase 1 (Homo sapiens) (UniProt Q05397); assay: small-molecule microarray binders of FAK, primary screen, biochemical, 635/667 nm fluorescence, BSA, DTT (AID 1130); conditions: PTK2 binding, 635 nm fluorescence, higher = more signal;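 note: composite of spot emission at 667 nm and signal to noise over triplicate slides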
[12] = system: Fibrinogen (Alexa647-labelled); assay: fibrinogen binders on compound microarrays, profiling panel, artefact control for SMM control-protein annotation, biochemical, small-molecule microarray, 635/667 nm fluorescence (AID 1131); conditions: fibrinogen-A647 binding fluorescence, higher = more signal;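 note: z-score merges 667 nm fluorescence with per-spot signal-to-noise over triplicate slides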
[13] = molecular target: Follistatin (Homo sapiens) (UniProt P19883); assay: follistatin binders on small-molecule microarrays, primary screen, biochemical, small-molecule microarray, 635/667 nm fluorescence (AID 1132); conditions: FST binding, 635 nm fluorescence, higher = more signal
[14] = molecular target: Fibroblast growth factor 2 (Homo sapiens) (UniProt P09038); assay: FGF2 binders on small-molecule microarrays, primary screen, biochemical, small-molecule microarray, 635/667 nm fluorescence (AID 1133); conditions: small-molecule microarray binding, FGF2, fluorescence 635/667; higher = more signal
[15] = mitochondrial membrane potential change in A549 cells, profiling panel, cell-based, JC-1 fluorescence, basal, 24 h, 100 nL (AID 1138); conditions: higher = more signal;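 note: A549 lung adenocarcinoma cells under basal conditions with no added stimulus; test concentration not given here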
Lefty1 = Lefty1 binders on small-molecule microarrays, primary screen, biochemical, small-molecule microarray, 635/667 nm fluorescence (AID 1139); conditions: small-molecule microarray binding, fluorescence 635/667; higher = more signal
[16] = system: wheat germ agglutinin (Triticum aestivum), Alexa647-labelled; assay: wheat germ agglutinin binders on compound microarrays, profiling panel, artefact control for SMM control-protein annotation, biochemical, small-molecule microarray, 635/667 nm fluorescence (AID 1140); conditions: WGA-A647 binding, 635 nm fluorescence, higher = more signal;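 note: score merges 667 nm feature emission with signal to noise over triplicate slides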
[17] = molecular target: Luciferin 4-monooxygenase (Photinus pyralis) (UniProt P08659); assay: firefly luciferase enzyme inhibitors, primary screen, biochemical, luminescence, purified enzyme, 2006 set (AID 1141); conditions: SteadyGlo luminescence, 30 min, higher = more signal, called active from +8 up or from −8 down;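 note: cell-free assay with purified firefly luciferase at 100 ng per well in PBS; test concentration not given here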
Sequence of Luciferin 4-monooxygenase (Photinus pyralis) (P08659 whole entry, looked up): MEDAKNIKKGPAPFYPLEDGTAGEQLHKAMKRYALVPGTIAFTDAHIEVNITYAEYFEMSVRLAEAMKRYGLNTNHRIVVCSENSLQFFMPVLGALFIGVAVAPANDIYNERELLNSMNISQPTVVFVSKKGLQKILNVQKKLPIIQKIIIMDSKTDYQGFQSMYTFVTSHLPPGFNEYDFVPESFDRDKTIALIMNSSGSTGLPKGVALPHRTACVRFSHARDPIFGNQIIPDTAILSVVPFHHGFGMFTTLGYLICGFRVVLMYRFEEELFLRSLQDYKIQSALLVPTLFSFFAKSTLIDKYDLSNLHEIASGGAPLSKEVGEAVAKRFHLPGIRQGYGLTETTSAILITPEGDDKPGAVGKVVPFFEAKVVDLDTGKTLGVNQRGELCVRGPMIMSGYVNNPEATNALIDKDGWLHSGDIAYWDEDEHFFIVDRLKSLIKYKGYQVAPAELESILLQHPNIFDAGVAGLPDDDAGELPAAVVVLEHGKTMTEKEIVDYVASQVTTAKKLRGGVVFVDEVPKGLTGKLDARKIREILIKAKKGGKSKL

Sequence of Concanavalin-A (Canavalia ensiformis) (P02866 whole entry, looked up): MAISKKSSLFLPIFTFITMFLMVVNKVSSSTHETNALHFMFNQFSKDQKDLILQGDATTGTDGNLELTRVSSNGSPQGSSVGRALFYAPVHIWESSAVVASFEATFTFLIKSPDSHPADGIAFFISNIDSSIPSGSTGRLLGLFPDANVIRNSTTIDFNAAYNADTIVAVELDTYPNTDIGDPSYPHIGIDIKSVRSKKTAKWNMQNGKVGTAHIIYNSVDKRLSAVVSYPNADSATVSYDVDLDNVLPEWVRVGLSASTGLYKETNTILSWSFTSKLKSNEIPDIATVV
Sequence of Focal adhesion kinase 1 (Homo sapiens) (Q05397 whole entry, looked up): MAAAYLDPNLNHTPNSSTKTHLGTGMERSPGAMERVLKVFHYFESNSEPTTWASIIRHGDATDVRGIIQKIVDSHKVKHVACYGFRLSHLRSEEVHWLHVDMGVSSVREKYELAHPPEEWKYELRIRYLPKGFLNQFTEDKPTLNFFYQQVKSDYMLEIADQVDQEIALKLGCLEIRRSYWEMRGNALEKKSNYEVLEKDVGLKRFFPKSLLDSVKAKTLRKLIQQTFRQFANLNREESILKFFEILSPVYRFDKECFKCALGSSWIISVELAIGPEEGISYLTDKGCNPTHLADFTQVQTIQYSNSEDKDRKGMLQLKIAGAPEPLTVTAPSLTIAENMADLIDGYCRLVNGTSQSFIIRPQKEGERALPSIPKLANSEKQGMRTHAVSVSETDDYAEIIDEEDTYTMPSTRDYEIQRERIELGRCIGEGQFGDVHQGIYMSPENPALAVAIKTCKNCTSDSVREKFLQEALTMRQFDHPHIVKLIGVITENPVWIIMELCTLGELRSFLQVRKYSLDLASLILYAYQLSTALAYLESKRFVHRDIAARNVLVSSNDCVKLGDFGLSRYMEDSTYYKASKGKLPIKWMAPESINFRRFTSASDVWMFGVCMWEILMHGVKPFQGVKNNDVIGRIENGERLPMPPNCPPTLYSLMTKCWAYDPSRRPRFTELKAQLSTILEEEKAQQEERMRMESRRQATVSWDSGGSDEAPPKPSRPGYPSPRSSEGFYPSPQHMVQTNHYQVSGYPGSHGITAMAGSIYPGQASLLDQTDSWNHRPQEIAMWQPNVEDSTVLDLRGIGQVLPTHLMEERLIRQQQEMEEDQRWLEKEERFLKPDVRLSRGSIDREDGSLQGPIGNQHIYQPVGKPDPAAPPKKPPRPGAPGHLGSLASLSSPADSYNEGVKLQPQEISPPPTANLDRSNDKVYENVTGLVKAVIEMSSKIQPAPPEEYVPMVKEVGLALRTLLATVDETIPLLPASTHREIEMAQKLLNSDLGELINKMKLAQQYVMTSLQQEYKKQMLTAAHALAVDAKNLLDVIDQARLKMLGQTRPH
Sequence of Fibroblast growth factor 2 (Homo sapiens) (P09038 whole entry, looked up): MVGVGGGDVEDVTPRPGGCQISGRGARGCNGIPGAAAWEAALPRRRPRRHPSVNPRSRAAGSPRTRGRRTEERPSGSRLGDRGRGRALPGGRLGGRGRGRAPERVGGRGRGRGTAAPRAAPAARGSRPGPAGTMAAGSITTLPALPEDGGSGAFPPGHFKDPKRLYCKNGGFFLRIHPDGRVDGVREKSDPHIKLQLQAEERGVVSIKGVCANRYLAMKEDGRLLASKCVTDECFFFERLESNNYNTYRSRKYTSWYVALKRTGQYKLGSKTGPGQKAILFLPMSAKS
Sequence of Follistatin (Homo sapiens) (P19883 whole entry, looked up): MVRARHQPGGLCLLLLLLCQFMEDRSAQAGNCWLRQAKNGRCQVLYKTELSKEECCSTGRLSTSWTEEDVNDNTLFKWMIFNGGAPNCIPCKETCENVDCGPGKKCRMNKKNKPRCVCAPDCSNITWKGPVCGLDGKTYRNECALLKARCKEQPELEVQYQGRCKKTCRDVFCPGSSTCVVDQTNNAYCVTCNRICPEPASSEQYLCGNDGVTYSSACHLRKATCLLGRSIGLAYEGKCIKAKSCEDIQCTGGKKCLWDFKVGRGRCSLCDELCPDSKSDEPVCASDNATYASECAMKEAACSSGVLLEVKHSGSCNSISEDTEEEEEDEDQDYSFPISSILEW
Sequence of Albumin (Bos taurus) (P02769 whole entry, looked up): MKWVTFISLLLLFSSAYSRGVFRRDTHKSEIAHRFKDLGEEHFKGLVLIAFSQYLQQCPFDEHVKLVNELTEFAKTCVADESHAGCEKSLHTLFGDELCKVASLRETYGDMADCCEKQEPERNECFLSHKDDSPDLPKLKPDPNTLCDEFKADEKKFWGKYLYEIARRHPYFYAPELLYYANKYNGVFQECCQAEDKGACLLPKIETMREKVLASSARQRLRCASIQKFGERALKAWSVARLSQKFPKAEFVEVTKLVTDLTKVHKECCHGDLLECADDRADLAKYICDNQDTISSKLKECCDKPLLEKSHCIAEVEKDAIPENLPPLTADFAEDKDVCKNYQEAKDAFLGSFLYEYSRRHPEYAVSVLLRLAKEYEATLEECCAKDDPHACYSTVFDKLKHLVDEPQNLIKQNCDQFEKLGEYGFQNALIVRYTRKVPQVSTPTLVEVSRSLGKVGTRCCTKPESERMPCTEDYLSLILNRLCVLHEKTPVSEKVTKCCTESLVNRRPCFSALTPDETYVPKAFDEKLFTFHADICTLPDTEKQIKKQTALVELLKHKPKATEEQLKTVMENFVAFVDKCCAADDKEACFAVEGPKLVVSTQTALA

## C#CCCCON=C1C[C@@H](O)[C@@H](O)[C@@H]2[C@@H]3C(=O)N(C(C)(C)C)C(=O)[C@@H]3CC[C@@H]12
Albumin (Bos taurus)
  composite z-score: 0.0601
[1]
  composite Z-score: -0.0448 (inactive)
[2]
  composite z-score: 0.0137
[3]
  composite z-score: -0.123
[4]
  composite z-score: -0.219
[5]
  composite z-score: 0.496
[6]
  composite z-score: 0.485
Sam68 (KHDRBS1)
  composite z-score: -0.161
[7]
  composite z-score: 0.888
[8]
  composite z-score: -0.616
[9]
  composite z-score: -0.331
[10]
  composite z-score: -0.175
[11]
  composite z-score: 0.324
[12]
  composite z-score: 0.139
[13]
  composite z-score: -1.54
[14]
  composite z-score: -0.92
[15]
  z-score: -0.289
Lefty1
  composite z-score: -1.28
[16]
  composite z-score: 0.171
[17]
  z-score: 0.648 (inactive)

## CCOC(=O)[C@H](Cc1ccccc1)NC(=O)CCC1CC(OC(=O)NCCc2ccc(F)cc2)CC2(CCCC(COC(=O)NCCc3ccc(Cl)cc3)O2)O1 (stereo not given in full)
Albumin (Bos taurus)
  composite z-score: 0.755
[1]
  composite Z-score: 0.118 (inactive)
[2]
  composite z-score: 0.0179
[3]
  composite z-score: -0.101
[4]
  composite z-score: 0.283
[5]
  composite z-score: 1.12
[6]
  composite z-score: 0.416
Sam68 (KHDRBS1)
  composite z-score: 1.23
[7]
  composite z-score: 0.38
[8]
  composite z-score: 1.03
[9]
  composite z-score: 1.03
[10]
  composite z-score: 1.09
[11]
  composite z-score: 0.671
[12]
  composite z-score: 0.832
[13]
  composite z-score: 0.326
[14]
  composite z-score: 0.996
[15]
  z-score: 0.699
Lefty1
  composite z-score: 0.583
[16]
  composite z-score: 0.105
[17]
  z-score: 0.361 (inactive)

## C=CC[C@@H]1C=C[C@H](ON=C(C)CCC(=O)OC[C@H]2O[C@H](C#Cc3ccccc3)C=C[C@@H]2Oc2ccc(C)cc2)[C@@H](CO)O1
Albumin (Bos taurus)
  composite z-score: 0.791
[1]
  composite Z-score: 0.153 (inactive)
[2]
  composite z-score: -0.0898
[3]
  composite z-score: -0.101
[4]
  composite z-score: 0.286
[5]
  composite z-score: 1.23
[6]
  composite z-score: 0.441
Sam68 (KHDRBS1)
  composite z-score: 1.29
[7]
  composite z-score: 0.126
[8]
  composite z-score: 1.13
[9]
  composite z-score: -0.443
[10]
  composite z-score: 0.828
[11]
  composite z-score: -0.0073
[12]
  composite z-score: 0.955
[13]
  composite z-score: 0.656
[14]
  composite z-score: 0.42
[15]
  z-score: -0.0271
Lefty1
  composite z-score: 0.842
[16]
  composite z-score: -0.0056
[17]
  z-score: 0.666 (inactive)

## O=c1n(Cc2cc3c(cc2Cl)OCO3)c(=O)n2n1CC[C@@H]1C(=NOC[C@@H](O)COCc3ccco3)[C@H]3O[C@H]3[C@@H](O)[C@@H]12
Albumin (Bos taurus)
  composite z-score: -0.0922
[1]
  composite Z-score: -0.263 (inactive)
[2]
  composite z-score: -0.0841
[3]
  composite z-score: -0.0974
[4]
  composite z-score: 0.351
[5]
  composite z-score: -0.0175
[6]
  composite z-score: 0.0735
Sam68 (KHDRBS1)
  composite z-score: 0.175
[7]
  composite z-score: 0.57
[8]
  composite z-score: 0.392
[9]
  composite z-score: 0.0465
[10]
  composite z-score: 0.642
[11]
  composite z-score: -0.0676
[12]
  composite z-score: 0.354
[13]
  composite z-score: 0.568
[14]
  composite z-score: 0.546
[15]
  z-score: -0.15
Lefty1
  composite z-score: 0.414
[16]
  composite z-score: 0.004
[17]
  z-score: -0.357 (inactive)

## CCc1cc2c(nc1CC)CCN(CCC(C)=NO[C@H](C)c1cn([C@H](CO)Cc3ccccc3)nn1)C2
Albumin (Bos taurus)
  composite z-score: 0.867
[1]
  composite Z-score: -0.51 (inactive)
[2]
  composite z-score: 0.189
[3]
  composite z-score: -0.101
[4]
  composite z-score: 0.0934
[5]
  composite z-score: 0.287
[6]
  composite z-score: 0.022
Sam68 (KHDRBS1)
  composite z-score: 0.708
[7]
  composite z-score: 0.357
[8]
  composite z-score: -0.0875
[9]
  composite z-score: 1.08
[10]
  composite z-score: 0.282
[11]
  composite z-score: 0.119
[12]
  composite z-score: 0.408
[13]
  composite z-score: 0.672
[14]
  composite z-score: 0.884
[15]
  z-score: 0.085
Lefty1
  composite z-score: 0.531
[16]
  composite z-score: 0.55
[17]
  z-score: -0.378 (inactive)
